High-throughput results: PubChem, The Scripps Research Institute Molecular Screening Center
An excerpt weighted towards active compounds, which were near 2.3% of everything screened.
CHO-K1 Ca antag – counter-screen for M1 antagonists: effect in parental CHO-K1 cells. inhibition, % at 3 µM. 360,000 compounds, 0.6% hits. ATP-induced calcium, Fluo-8 fluorescence;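 active = inhibition above a per-plate cutoff, the plate's mean sample inhibition plus 3 SD, cut at about 24% in these data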
CHRM1 agonist – human M1 muscarinic receptor agonism; activation, % at 3 µM; 360,000 compounds, 0.33% hits; AID 588814; CHO-K1 hM1, Fluo-8 calcium fluorescence, agonist mode; 0% DMSO, 100% acetylcholine EC100;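 active = activation above the run's mean compound activation plus 3 SD, cut at about 16% in these data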;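 note: peak over basal fluorescence ratio within a 140 s kinetic read after compound addition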
Target sequence (P11229 whole entry, looked up): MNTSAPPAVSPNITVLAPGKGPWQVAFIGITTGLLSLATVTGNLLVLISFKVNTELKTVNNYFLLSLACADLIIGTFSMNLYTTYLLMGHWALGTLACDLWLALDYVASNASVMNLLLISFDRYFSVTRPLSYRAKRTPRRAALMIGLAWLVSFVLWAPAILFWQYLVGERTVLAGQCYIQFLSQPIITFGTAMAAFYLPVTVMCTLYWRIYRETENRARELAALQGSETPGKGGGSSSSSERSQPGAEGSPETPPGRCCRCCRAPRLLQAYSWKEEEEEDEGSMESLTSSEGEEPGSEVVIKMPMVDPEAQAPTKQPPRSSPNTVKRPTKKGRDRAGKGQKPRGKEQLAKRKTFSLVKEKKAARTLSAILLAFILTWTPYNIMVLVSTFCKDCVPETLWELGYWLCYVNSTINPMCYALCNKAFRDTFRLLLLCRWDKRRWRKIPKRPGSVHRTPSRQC
M1 ag parental – M1 agonist counterscreen hit in parental CHO-K1 cells. 360,000 compounds, 0.48% hits. AID 602248. Fluo-8 calcium fluorescence; scaled to maximal ATP response, vehicle zero. activation, % at 3 µM; in the data active = activation above about 15%;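 note: untransfected CHO-K1 host cells lacking M1 receptor as counterscreen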
CHRM1 PAM – human CHRM1 positive allosteric modulation. CHO-K1 hM1, Fluo-8 calcium fluorescence, ACh EC20; 0% = ACh EC20, 100% = maximal ACh. activation, % at 3 µM. 360,000 compounds, 0.088% hits. P11229; in the data active = activation above about 19%, passing the limit was not always enough
CHO-K1 Ca PAM – M1 PAM counterscreen hit in parental CHO-K1 cells; ATP EC20, Fluo-8 calcium fluorescence; 0% at ATP EC20, 100% at ATP max; activation, % at 3 µM; 360,000 compounds, 0.02% hits; AID 602247;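 active = activation above the run cutoff, the mean activation of all test compounds plus 3 SD, cut at about 40% in these data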;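 note: peak over basal fluorescence ratio in a 140 s read after ATP addition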
M1 antag – blocks human M1 muscarinic receptor. AID 588852. CHO-K1 hM1, Fluo-8 calcium fluorescence, ACh EC80 antagonist. 360,000 compounds, 1.3% hits. inhibition, % at 3 µM. P11229;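 active = percent inhibition above its own plate's cutoff, namely the mean of that plate's compound wells plus 3 SD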;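 note: peak over basal fluorescence ratio during 140 s after agonist addition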
Each line names hits and unclear results; the compound was inactive in the other large screens.

CCOc1cc(/C=C2\SC(=S)N(Nc3ccccc3)C2=O)ccc1O	CHRM1 agonist 29
Cc1ccnc(SCCn2c(N3CCOCC3)nc3c2c(=O)[nH]c(=O)n3C)n1	none
CC[C@@H](C)[C@@H]1CN([C@@H](CN2CCC[C@H]2CN2C(N)=NC[C@H]2C(C)C)C(C)C)C(=N)N1CCc1ccc(Cl)c(Cl)c1	none
CCCCNc1c(-c2cccc(-c3ccc(OC)cc3)c2)nc2ccc(C)cn12	M1 antag 59
COc1ccccc1COCC(O)CNCCc1ccc(C(F)(F)F)cc1 (configuration not stated)	M1 ag parental 16
CCc1ccc(NC(=O)c2cc(S(=O)(=O)N3CCCC3)c[nH]2)cc1	none
Nc1c(C(=O)C2CC2)sc2nc(-c3ccccc3)cc(C(F)(F)F)c12	CHO-K1 Ca antag 75, M1 ag parental 109
COC(=O)C(NC(=O)c1ccccc1C)(Nc1ncc(S(=O)(=O)c2ccc([N+](=O)[O-])cc2)s1)C(F)(F)F (configuration not stated)	CHRM1 agonist 17
Cc1cccc(OCCC(=O)Nc2ccc(Cl)cc2F)c1	none
Cc1occc1C(=O)NNC(=O)Nc1ccc(Cl)c(Cl)c1	none
COc1ccc(NC(=O)/C(Cl)=C(/Cl)S(=O)Cc2ccc(Cl)cc2)cn1 (configuration not stated)	CHO-K1 Ca antag 30.5
CCc1nc2c(OCC3COc4ccccc4O3)cccn2c1N(C)C(=O)c1ccccc1F (configuration not stated)	none
COc1ccc(CC(=O)Nc2ccc(S(=O)(=O)N(C)C3CCN(C)CC3)cc2)cc1	none
O=S(=O)(c1ccc(N2CCCC2)nc1)N1CCCC1	none
CN1CCN(/C=N/c2c(C#N)cnn2-c2ccccc2)CC1	M1 antag 30.0
C[C@@H](N)C(=O)NC[C@H]1O[C@@H](n2cnc3c(N)ncnc32)[C@H](O)[C@@H]1O	none
COc1cc(C2C(C#N)=C(N)Oc3c2oc(CO)cc3=O)ccc1OC(C)C (configuration not stated)	none
COc1cc2sc3ccc(C#CC4(O)CCCCC4)cc3c(=O)c2cc1OC	none
COc1ccc(Nc2c3ccccc3nc3ccccc23)cc1	M1 ag parental 16
O=c1c2ccccc2ncn1-c1ccc([N+](=O)[O-])cc1Cl	CHO-K1 Ca antag 24
O=C(CCNC(=O)c1ccco1)NCCN1C(=O)S/C(=C\c2ccc(F)cc2)C1=O	none
COc1ccc(/C=C/C(=O)c2cc(F)ccc2OC(=O)c2ccc(OC)c(OC)c2)cc1OC	none
COC(=O)c1[nH]c2ccccc2c1NC(=O)CNC1CCCCC1	M1 antag 38
O=C1CCCN2N=C(SCC(=O)Nc3cccc(C(F)(F)F)c3)SC2=N1	CHO-K1 Ca antag 26, M1 antag 27
Cc1ccc(OCCC(=O)OCC(=O)NC(=O)NC2CCCCC2)cc1	none
CCc1ccc(NC(=O)CSc2nnc(CNC(=O)c3ccco3)o2)cc1	none
CCNc1nc(NC(C)C)nc(NC(C)(C)C)n1	M1 antag 33
COc1ccccc1CCN=C(N)NS(=O)(=O)c1ccc(C)cc1	M1 ag parental 17
Cc1cc(C)n(-c2nc(Nc3ccccc3C(F)(F)F)nc(-n3nc(C)cc3C)n2)n1	M1 ag parental 19
CCN(c1ccccc1)S(=O)(=O)c1ccc(NC(=O)c2nc(S(C)(=O)=O)ncc2Cl)cc1	none
Cc1ccc(C(C)C)c(OCCNCCc2ccccc2)c1	M1 antag 29.8
O=C(CN1CCN(S(=O)(=O)c2ccc(Br)cc2)CC1)Nc1ccc2c(c1)OCO2	M1 ag parental 22
COc1cc(/C=C2\SC(=S)N(Nc3ccccc3)C2=O)ccc1O	CHO-K1 Ca antag 24, CHRM1 agonist 23, M1 ag parental 27
O=C(Nc1ccc(Cl)cc1)N1CCC(c2nc(-c3ccc(F)cc3)no2)CC1	M1 antag 58
COc1ccc(C2C(C(=O)N3CCCC3)c3cc(OC)c(OC)cc3C(=O)N2C)cc1 (configuration not stated)	CHO-K1 Ca antag 26
Cc1ccc(C(=O)N[C@@H](Cc2ccccc2)C(=O)N2CCC3(CC2)NCCc2[nH]cnc23)cc1C	M1 antag 47
CCOC(=O)C1CCCN(C(=S)Nc2cccc(Cl)c2C)C1 (configuration not stated)	CHRM1 agonist 68, M1 antag 57
Cc1c(CCOC(=O)C23CC4CC(CC(C)(C4)C2)C3)sc[n+]1Cc1ccccc1	M1 antag 99.8
Cc1ccc(C(=O)N(C)c2ccc(OCC(=O)N3c4ccc(C)cc4C4CN(C)CCC43)cc2)cc1 (configuration not stated)	M1 antag 23
Cc1c(Cl)cccc1NC(=S)NCCC(c1ccccc1)c1ccccc1	CHO-K1 Ca antag 24.4
CCCCNC(=O)c1cnc(Cc2c[nH]c3ccccc23)c(I)c1	none
COc1ccc(C(=O)Nc2ccc(CN3CCCCC3)cc2)cc1	none
CC(C)C[C@H]1CNC(=O)C(=O)N1C[C@@H]1CCCN1C[C@H](Cc1ccccc1)N1C[C@H](Cc2ccccc2)N(CCc2ccccc2)C(=O)C1=O	none (no result: CHRM1 agonist, CHRM1 PAM, M1 antag)
CCOc1cc(S(=O)(=O)NCc2ccncc2)ccc1Cl	CHO-K1 Ca antag 55
C/C(=N/NC(=O)CNC(=O)c1ccc2c(c1)OCO2)c1ccc2c(c1)CCCC2	CHO-K1 Ca antag 25
CC1CCCCN1CC(=O)Nc1ccccc1Sc1ccccc1 (configuration not stated)	M1 antag 27
CCOC(=O)c1ccc(NC(=S)N2CCSC2c2ccc(Cl)cc2)cc1 (configuration not stated)	CHRM1 agonist 34, M1 antag 45
O=C1Nc2cc(C(=O)NCCCN3CCCC3)ccc2S/C1=C/c1ccccc1F	none
CCOC(=O)C1=C[C@@H](C2CCCCC2)N(S(=O)(=O)c2ccc([N+](=O)[O-])cc2)[C@H]1c1ccccc1	CHO-K1 Ca antag 27
O=C(Nc1ccccc1N1CCOCC1)c1cc(-c2ccco2)nc2ccccc12	M1 antag 38
Cc1c(NC(=O)c2nn3c(C(F)(F)F)cc(-c4ccccc4)nc3c2Cl)c(=O)n(-c2ccccc2)n1C	none
CCOC(=O)N1CCC(NCCNC(=O)c2ccc(F)c(F)c2)CC1	CHRM1 agonist 63.9, M1 antag 74.5
C[C@@H]1CN([C@@H](C)CO)S(=O)(=O)c2ccc(Br)cc2O[C@@H]1CN(C)C(=O)C1CC1	none
CNC(=O)COc1ccc(Nc2nnc(-c3ccc(C)c(S(N)(=O)=O)c3)c3ccccc23)cc1	CHRM1 agonist 45
CN1CCN(c2nc(-c3ccco3)cc(C(F)(F)F)n2)CC1	M1 antag 60
Cc1ccc(NC(=O)CSc2nnc(-c3cccnc3)s2)cc1	none
CCOc1ccc(S(=O)(=O)NCc2ccncc2)cc1	none
O=C(COc1ccccc1)NCC(=O)N/N=C/c1cc(Br)ccc1OCc1ccccc1	none
Cc1ccc(NC(=O)CN2C(=O)C(=O)N(C3CCCC3)C2=O)c(Cl)c1	none
